Reference: ChEMBL document CHEMBL3988442, “University of Dundee, Small-Polar-MMV Screening Library” (2021)

These compounds were tested against T1, Arginase-2, mitochondrial (Homo sapiens) (UniProt P78540) (assay: in vitro enzyme assay to detect the production of urea directly proportional to the activity of Arginase II). Settings: 33.3 µM.
T1 sequence (whole entry): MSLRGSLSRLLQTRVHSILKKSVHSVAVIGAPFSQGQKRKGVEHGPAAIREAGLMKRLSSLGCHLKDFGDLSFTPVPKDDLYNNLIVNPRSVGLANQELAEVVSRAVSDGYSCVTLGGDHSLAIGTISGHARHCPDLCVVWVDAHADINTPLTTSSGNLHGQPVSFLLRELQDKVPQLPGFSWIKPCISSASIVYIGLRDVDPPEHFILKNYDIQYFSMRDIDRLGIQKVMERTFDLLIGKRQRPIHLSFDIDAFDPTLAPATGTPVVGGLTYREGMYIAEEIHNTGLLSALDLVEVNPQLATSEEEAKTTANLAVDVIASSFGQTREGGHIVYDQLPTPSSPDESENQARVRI
Type: functional
Set-up: scale not given: direction of the effect not stated beside the values

Compound	Percent Effect [%]
CCOc1nnc(CN(C)C2CCCN(c3cccnn3)C2)s1 (stereo not given)	-11.8
Cc1cc(-c2nnn(CCC(N)=O)n2)ccc1F	-2.79
Cn1cc(C(=O)CC2CCCN2C(=O)c2cncc3ccccc23)cn1 (stereo not given)	4.95
Cc1ccccc1CSCCn1nc2ccccn2c1=O	4
Cn1ccnc1-c1cccc(NC(=O)NCCCO)c1	19.4

The compounds below were run against T2, Proteasome subunit beta (Trypanosoma cruzi) (UniProt O96673) (assay: Trypanosoma cruzi proteasome chymotrypsin-like activity (TcProtChymo) assay.). Settings: 9.37 µM.
T2 sequence (whole entry): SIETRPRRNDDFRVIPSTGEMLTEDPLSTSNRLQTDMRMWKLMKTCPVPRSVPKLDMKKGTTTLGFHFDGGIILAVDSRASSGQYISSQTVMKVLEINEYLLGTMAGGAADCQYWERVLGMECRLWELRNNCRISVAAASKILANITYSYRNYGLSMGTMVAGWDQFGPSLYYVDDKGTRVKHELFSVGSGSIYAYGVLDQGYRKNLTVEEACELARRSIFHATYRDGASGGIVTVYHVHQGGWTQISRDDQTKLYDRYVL
Type: functional
Set-up: scale not given: direction of the effect not stated beside the values

Compound	Percent Effect [%]
CCC1CN(c2nnc(C)c(C)c2C#N)CCO1 (stereo not given)	20.7
COC(=O)c1ccccc1NC(=O)c1nc2ccccc2n(C)c1=O	6.79
CCn1cnnc1C1CCN(C(=O)c2ccc(C(=O)OC)s2)CC1	7.43
COc1ccc(NC(=O)CNc2cccc3c2CCCC3)c(OC)c1	6.95
Cc1ccc(N2CCCC(NCc3cccc4c3OCCO4)C2)nn1 (stereo not given)	7.39
Cc1nc(CN2C(=O)C[C@@H]3[C@@H]2CCN3C(=O)C2CCOCC2)cs1	8.82
Cc1cnn(CC2CCCCN2CCC(=O)Nc2cc(C)on2)c1 (stereo not given)	11.7
COCC(=O)N1CCC2(CC1)COCCN2CCN(C)C	0.342
CCc1n[nH]c(C2CN(Cc3nccn3CC)CCO2)n1 (stereo not given)	9.62
CCOc1cccc(NS(=O)(=O)c2cc(C)c(C(=O)O)s2)c1	6.27
CCCNC(=O)c1sc(Nc2ccc(Cl)cn2)nc1C	13.5
CC(C)c1ncc2c(n1)CN(Cc1nc(Cc3ccccc3)no1)CC2	-5.92
CS(=O)(=O)NC1CCN(C(=O)NCCNc2ccccn2)CC1	4.85
OCC1CCCN1c1cc(NCc2ccc(Cl)s2)ncn1 (stereo not given)	24
COc1cc(CCC(=O)NC2CC2)ccc1OCC(F)(F)F	3.47
CCS(=O)(=O)c1ccc(N2CCC(NC(C)=O)CC2)cc1	14.8
CC(=O)c1cn(CCC(=O)N[C@H](C(=O)O)C(C)C)c2ccccc12	11.7
CCS(=O)(=O)c1ccc(N2CCC(NC(=O)c3cnn(C)c3)CC2)cc1	16.2
Cc1nc[nH]c1-c1nc2cc(S(=O)(=O)N3CCCC3)ccc2n1C	8.16
CCN(CCn1cccn1)Cc1nc(-c2ccccc2F)oc1C	5.61

Compound	Percent Effect [%]
CN(Cc1ccncc1)C(=O)Nc1cnn(CC2CCCO2)c1 (stereo not given)	20
Cc1cccc(-c2ccc(C(=O)NCC3CCOC3)c(=O)[nH]2)c1 (stereo not given)	-0.18
COc1ccc(C2CCCN2C(=O)NCCNc2ncccn2)cc1 (stereo not given)	19.3
Cc1cc(C)c2nc(CN3CC[C@@H](O)C3)cc(O)c2c1	11.9
CCOc1cccc(CNC(=O)NCC(O)c2cccc(F)c2)c1 (stereo not given)	-1.44
CN(C)C1CCN(C(=O)NCc2ccc(Cn3cncn3)cc2)CC1	14.5
Cc1nn(C)c(C)c1C1CCCN1C(=O)CCCn1cccn1 (stereo not given)	-2.45
O=C(NC1CCS(=O)(=O)C1)c1sccc1-c1ccc(F)cc1 (stereo not given)	8.15
O=C(NCCn1ccnc1)c1cccc(F)c1	9.56
CCC(=O)N1Cc2nccn2CC(CN(C)Cc2cccnc2)C1 (stereo not given)	7.49
Cc1nc(N2CCN(C(=O)c3ccc(O)cc3)CC2)c2cnn(C)c2n1	-2.88
CCOC(=O)C1CCN(C(=O)Cn2ccc3cc(Br)ccc32)CC1	9.43
Cc1cccc(CN2C[C@@H]3CN(C(=O)c4ccsc4)C[C@@H]3C2=O)c1	13
CN(C)S(=O)(=O)c1ccc(OCCNCCn2cccn2)cc1	5.15
CN(C)S(=O)(=O)N1CCC2(CCCN(Cc3ccc(F)cc3)C2=O)C1 (stereo not given)	5.22
CCOc1nnc(CN(C)C2CCCN(c3cccnn3)C2)s1 (stereo not given)	17.9
Cc1cc(-c2nnn(CCC(N)=O)n2)ccc1F	15.3
Cn1cc(C(=O)CC2CCCN2C(=O)c2cncc3ccccc23)cn1 (stereo not given)	5.66
Cc1ccccc1CSCCn1nc2ccccn2c1=O	10.9
Cn1ccnc1-c1cccc(NC(=O)NCCCO)c1	11.8

Species: Homo sapiens
Assay: To identify inhibition of the IFN signalling (Jak-Stat) pathway via expression of an eGFP reporter gene under the control of an IFN-stimulated response element (ISRE) containing MxA promoter.
Type: functional
Set-up: scale not given: direction of the effect not stated beside the values
Settings: 30 µM

Compound	Percent Effect [%]
CCC1CN(c2nnc(C)c(C)c2C#N)CCO1 (stereo not given)	9.86
COC(=O)c1ccccc1NC(=O)c1nc2ccccc2n(C)c1=O	17
CCn1cnnc1C1CCN(C(=O)c2ccc(C(=O)OC)s2)CC1	-6.83
COc1ccc(NC(=O)CNc2cccc3c2CCCC3)c(OC)c1	-3.03
Cc1ccc(N2CCCC(NCc3cccc4c3OCCO4)C2)nn1 (stereo not given)	-7.93
Cc1nc(CN2C(=O)C[C@@H]3[C@@H]2CCN3C(=O)C2CCOCC2)cs1	-4.21
Cc1cnn(CC2CCCCN2CCC(=O)Nc2cc(C)on2)c1 (stereo not given)	-10.4
COCC(=O)N1CCC2(CC1)COCCN2CCN(C)C	-11.3
CCc1n[nH]c(C2CN(Cc3nccn3CC)CCO2)n1 (stereo not given)	7.94
CCOc1cccc(NS(=O)(=O)c2cc(C)c(C(=O)O)s2)c1	-0.127
CCCNC(=O)c1sc(Nc2ccc(Cl)cn2)nc1C	-1.08
CC(C)c1ncc2c(n1)CN(Cc1nc(Cc3ccccc3)no1)CC2	10.2
CS(=O)(=O)NC1CCN(C(=O)NCCNc2ccccn2)CC1	14.7
OCC1CCCN1c1cc(NCc2ccc(Cl)s2)ncn1 (stereo not given)	74.3
COc1cc(CCC(=O)NC2CC2)ccc1OCC(F)(F)F	3.66
CCS(=O)(=O)c1ccc(N2CCC(NC(C)=O)CC2)cc1	24.6
CC(=O)c1cn(CCC(=O)N[C@H](C(=O)O)C(C)C)c2ccccc12	8.13
CCS(=O)(=O)c1ccc(N2CCC(NC(=O)c3cnn(C)c3)CC2)cc1	21.8
Cc1nc[nH]c1-c1nc2cc(S(=O)(=O)N3CCCC3)ccc2n1C	24.3
CCN(CCn1cccn1)Cc1nc(-c2ccccc2F)oc1C	7.62

Compound	Percent Effect [%]
CN(Cc1ccncc1)C(=O)Nc1cnn(CC2CCCO2)c1 (stereo not given)	17.6
Cc1cccc(-c2ccc(C(=O)NCC3CCOC3)c(=O)[nH]2)c1 (stereo not given)	12.2
COc1ccc(C2CCCN2C(=O)NCCNc2ncccn2)cc1 (stereo not given)	16.6
Cc1cc(C)c2nc(CN3CC[C@@H](O)C3)cc(O)c2c1	-16.8
CCOc1cccc(CNC(=O)NCC(O)c2cccc(F)c2)c1 (stereo not given)	29.2
CN(C)C1CCN(C(=O)NCc2ccc(Cn3cncn3)cc2)CC1	6.43
Cc1nn(C)c(C)c1C1CCCN1C(=O)CCCn1cccn1 (stereo not given)	9.1
O=C(NC1CCS(=O)(=O)C1)c1sccc1-c1ccc(F)cc1 (stereo not given)	-15.8
O=C(NCCn1ccnc1)c1cccc(F)c1	-11.5
CCC(=O)N1Cc2nccn2CC(CN(C)Cc2cccnc2)C1 (stereo not given)	-7.96
Cc1nc(N2CCN(C(=O)c3ccc(O)cc3)CC2)c2cnn(C)c2n1	15.3
CCOC(=O)C1CCN(C(=O)Cn2ccc3cc(Br)ccc32)CC1	4.34
Cc1cccc(CN2C[C@@H]3CN(C(=O)c4ccsc4)C[C@@H]3C2=O)c1	18.7
CN(C)S(=O)(=O)c1ccc(OCCNCCn2cccn2)cc1	11.8
CN(C)S(=O)(=O)N1CCC2(CCCN(Cc3ccc(F)cc3)C2=O)C1 (stereo not given)	4
CCOc1nnc(CN(C)C2CCCN(c3cccnn3)C2)s1 (stereo not given)	-12.4
Cc1cc(-c2nnn(CCC(N)=O)n2)ccc1F	11.3
Cn1cc(C(=O)CC2CCCN2C(=O)c2cncc3ccccc23)cn1 (stereo not given)	14.6
Cc1ccccc1CSCCn1nc2ccccn2c1=O	18.9
Cn1ccnc1-c1cccc(NC(=O)NCCCO)c1	15.7
